The campaign covered roughly 39,000 compounds. About 3,300 (8.5%) were called active. Only a selection was taken, and actives are over-represented in it overall.
System: HepG2
Test: cytotoxicity call (relative viability < 0.9)
Conditions: 10 µM

SMILES	cytotoxicity call
COc1ccccc1-c1cnc2c(c1)C(=O)N([C@H](C)CO)C[C@@H](C)[C@@H](CN(C)C(=O)c1ccncc1)O2	inactive
CC(C)(C)[S@@](=O)N1Cc2cc(C(=O)NCc3ccc4c(c3)OCO4)nc(-c3cccc(-c4cccnc4)c3)c2[C@H]1CCO	inactive
COc1ccc(S(=O)(=O)N(C)C[C@@H]2OCCCC[C@@H](C)Oc3ccc(NC(=O)Nc4ccc(C(F)(F)F)cc4)cc3C(=O)N([C@H](C)CO)C[C@@H]2C)cc1	inactive
Cc1ccc(S(=O)(=O)N(C)C[C@@H]2Oc3ccc(NS(=O)(=O)c4ccc(F)cc4)cc3C(=O)N([C@@H](C)CO)C[C@H]2C)cc1	inactive
CO[C@H]1O[C@H](CO)[C@@H](OC(=O)Nc2ccccc2-c2ccccc2)[C@H](OC(=O)Nc2ccccc2-c2ccccc2)[C@@H]1OC(=O)Nc1ccccc1-c1ccccc1	inactive
C[C@H]1CN([C@@H](C)CO)C(=O)Cc2cc(NC(=O)CCCCCC(=O)Nc3ccccc3N)ccc2O[C@@H]1CN(C)Cc1ccc(-c2ccccc2)cc1	inactive
COc1ccccc1S(=O)(=O)N(C)C[C@H]1Oc2cc(C#CCC(C)C)ccc2S(=O)(=O)N([C@@H](C)CO)C[C@@H]1C	inactive
Cc1noc(C)c1S(=O)(=O)Nc1ccc2c(c1)CC(=O)N([C@H](C)CO)C[C@@H](C)[C@@H](CN(C)S(C)(=O)=O)O2	inactive
C[C@@H]1CCCCO[C@H](CN(C)Cc2ccncc2)[C@@H](C)CN([C@H](C)CO)C(=O)c2cc(NC(=O)C3CCCCC3)ccc2O1	inactive
C[C@@H]1CCCCO[C@@H](CN(C)C(=O)Nc2cccc3ccccc23)[C@@H](C)CN([C@@H](C)CO)C(=O)c2cc(NC(=O)c3ccccc3)ccc2O1	inactive
C[C@H]1CN([C@@H](C)CO)C(=O)Cc2cc(NC(=O)Nc3ccc4c(c3)OCO4)ccc2O[C@@H]1CN(C)Cc1ccc(C(F)(F)F)cc1	inactive
CC(C)NC(=O)N(C)C[C@@H]1Oc2ccc(NC(=O)C3CCCCC3)cc2CC(=O)N([C@@H](C)CO)C[C@H]1C	inactive
C[C@@H]1CN([C@@H](C)CO)C(=O)c2cccc(NS(=O)(=O)c3ccccc3)c2O[C@@H]1CN(C)S(C)(=O)=O	inactive
Cc1noc(C)c1S(=O)(=O)N(C)C[C@H]1OCCCC[C@H](C)Oc2ccc(NC(=O)Nc3ccc(C(F)(F)F)cc3)cc2C(=O)N([C@@H](C)CO)C[C@@H]1C	active
O=C(N[C@@H]1C=C[C@@H](CC(=O)N2CCOCC2)O[C@@H]1CO)c1ccccn1	inactive
CCNC(=O)C[C@@H]1C=C[C@@H](NC(=O)C2CCOCC2)[C@@H](CO)O1	inactive
COc1ccc(CN(C)C[C@@H]2Oc3ccc(NC(=O)CCCCCC(=O)Nc4ccccc4N)cc3CC(=O)N([C@H](C)CO)C[C@@H]2C)cc1	inactive
C[C@@H]1CCCCO[C@@H](CN(C)Cc2ccccc2)[C@@H](C)CN([C@H](C)CO)C(=O)c2cc(NC(=O)Nc3ccccc3)ccc2O1	inactive
COc1ccc(NC(=O)N(C)C[C@H]2Oc3ccc(NS(=O)(=O)c4cn(C)cn4)cc3CC(=O)N([C@H](C)CO)C[C@@H]2C)cc1	inactive
CC(C)NC(=O)Nc1ccc2c(c1)C(=O)N([C@@H](C)CO)C[C@H](C)[C@@H](CN(C)S(=O)(=O)c1ccc(F)cc1)O2	inactive
CC(C)NC(=O)N(C)C[C@H]1OCCCC[C@H](C)Oc2ccc(NC(=O)Nc3ccc(F)cc3)cc2C(=O)N([C@H](C)CO)C[C@@H]1C	inactive
C[C@H](CO)N1C[C@H](C)[C@@H](CN(C)C(=O)Nc2ccc(C(F)(F)F)cc2)Oc2ccc(NS(=O)(=O)c3ccc(Cl)cc3)cc2C1=O	inactive

SMILES	cytotoxicity call
C[C@H]1CN([C@@H](C)CO)C(=O)c2cc(NC(=O)NC3CCCCC3)ccc2O[C@H]1CN(C)C(=O)Nc1cccc2ccccc12	active
C[C@H]1CN([C@@H](C)CO)S(=O)(=O)c2ccc(C#Cc3ccccc3F)cc2O[C@@H]1CN(C)C(=O)Cc1cccnc1	inactive
C[C@H]1CN([C@@H](C)CO)C(=O)c2cc(NS(C)(=O)=O)ccc2O[C@H]1CN(C)C(=O)Nc1ccc(C(F)(F)F)cc1	active
C[C@@H]1CN([C@H](C)CO)C(=O)c2cccc(NC(=O)c3nc4ccccc4s3)c2O[C@H]1CN(C)Cc1ccc(Oc2ccccc2)cc1	inactive
CN(C(=O)c1ccc(Cl)c(N2C(=O)CCS2(=O)=O)c1)[C@H]1CCS(=O)(=O)C1	inactive
CCCNC(=O)Nc1ccc2c(c1)OC[C@H](C)N(Cc1ccc(-c3ccccn3)cc1)C[C@H](C)[C@H](OC)CN(C)C2=O	inactive
C[C@H]1CN([C@@H](C)CO)C(=O)Cc2cc(NC(=O)Nc3ccc4c(c3)OCO4)ccc2O[C@@H]1CN(C)Cc1ccc(-c2ccccc2)cc1	active
NCC[C@H]1CC[C@H](NC(=O)C2CC2)[C@H](CO)O1	inactive
COc1ccc(CN(C)C[C@@H]2OCCCC[C@@H](C)Oc3ccc(NC(=O)Nc4ccc(C(F)(F)F)cc4)cc3C(=O)N([C@@H](C)CO)C[C@@H]2C)cc1	active
C[C@H]1CN([C@@H](C)CO)C(=O)Cc2cc(NC(=O)Cc3cn(C)c4ccccc34)ccc2O[C@@H]1CN(C)C	inactive
C[C@H]1CN([C@@H](C)CO)C(=O)c2c(c3ccccc3n2C)-c2ccccc2CO[C@@H]1CN(C)Cc1ccc2c(c1)OCCN2C	active
COc1ccc(cc1)CN1CC[C@]2(CC1)CN([C@H](CO)c1[nH]c3cc(ccc3c12)OC)C(=O)Nc1ccc(cc1)F	active
O=C(Nc1ccccc1)N1c2ccccc2CCc2ccccc21	inactive
C[C@@H]1CCCCO[C@H](CN(C)CC2CCCCC2)[C@H](C)CN([C@H](C)CO)C(=O)c2cc(NC(=O)Nc3ccc(C(F)(F)F)cc3)ccc2O1	active
CC(C)(C)[S@@](=O)N1Cc2cc(C(=O)NCC(F)(F)F)nc(-c3cccc(-c4cccc(F)c4)c3)c2[C@H]1CCO	inactive
C[C@H]1CN([C@@H](C)CO)C(=O)c2cc(NC(=O)Cn3cnnn3)ccc2O[C@@H]1CN(C)Cc1ccc(C(=O)Nc2ccccc2N)cc1	inactive
C[C@H]1CCCCO[C@H](CN(C)CC2CCCCC2)[C@@H](C)CN([C@@H](C)CO)C(=O)c2cc(NS(=O)(=O)c3ccc(Cl)cc3)ccc2O1	inactive
C[C@@H]1CN([C@H](C)CO)C(=O)c2cc(-c3cncnc3)cnc2O[C@H]1CN(C)C(=O)Nc1ccc2c(c1)OCO2	inactive
Cc1ccc(S(=O)(=O)N(C)C[C@@H]2Oc3ncc(C#CCC(C)C)cc3C(=O)N([C@H](C)CO)C[C@H]2C)cc1	inactive
C[C@H](CO)N1C[C@H](C)[C@H](CN(C)Cc2ccc(C(=O)Nc3ccccc3N)cc2)Oc2ccc(NC(=O)Nc3ccc(C(F)(F)F)cc3)cc2C1=O	active
C[C@@H]1CN([C@@H](C)CO)C(=O)Cc2cc(NS(=O)(=O)c3ccccc3)ccc2O[C@@H]1CN(C)S(=O)(=O)c1cn(C)cn1	inactive
COc1ccc(CN(C)C[C@@H]2Oc3c(NC(=O)c4cnccn4)cccc3C(=O)N([C@@H](C)CO)C[C@H]2C)cc1	inactive

SMILES	cytotoxicity call
C[C@@H]1CN([C@H](C)CO)C(=O)Cc2cc(NC(=O)Nc3ccc(F)cc3)ccc2O[C@H]1CN(C)Cc1ccc(C(=O)Nc2ccccc2N)cc1	inactive
C[C@H](CO)N1C[C@H](C)[C@H](CN(C)S(C)(=O)=O)Oc2ccc(NS(C)(=O)=O)cc2CC1=O	inactive
C[C@H]1CCCCO[C@H](CN(C)Cc2ccc(Cl)c(Cl)c2)[C@@H](C)CN([C@@H](C)CO)C(=O)c2cc(NS(=O)(=O)c3ccc(F)cc3)ccc2O1	inactive
C[C@H](CO)N1C[C@H](C)[C@H](CN(C)Cc2ccc3c(c2)OCO3)Oc2ccc(NS(=O)(=O)c3cn(C)cn3)cc2CC1=O	inactive
COc1ccc(S(=O)(=O)Nc2ccc3c(c2)CC(=O)N([C@@H](C)CO)C[C@@H](C)[C@H](CN(C)Cc2ccc(Cl)c(Cl)c2)O3)cc1	inactive
CC(C)C[C@H](N)C(=O)O	inactive
COc1cccc(S(=O)(=O)Nc2ccc3c(c2)[C@H]2C[C@@H](CC(=O)NC4CCCCC4)O[C@@H](CO)[C@H]2O3)c1	inactive
COc1cc2c(=O)c(-c3ccc4c(c3)OCO4)coc2c2c1OC(C)(C)C=C2	active
COc1ccc(NC(=O)Nc2ccc3c(c2)C(=O)N([C@H](C)CO)C[C@@H](C)[C@H](CN(C)S(C)(=O)=O)O3)cc1	active
N#Cc1ccc(O)c(O)c1	active
COc1ccc(NC(=O)Cn2c(=O)c3c(OC)ccnc3n(C)c2=O)c(OC)c1	inactive
C[C@H](CO)N1C[C@H](C)[C@H](CN(C)C(=O)Nc2ccc(F)cc2)OCCCC[C@H](C)Oc2ccc(NC(=O)c3ccncc3)cc2C1=O	inactive
C[C@H](O)C#Cc1ccc2c(c1)O[C@H](CN(C)C(=O)c1ccncc1)[C@@H](C)CN([C@H](C)CO)S2(=O)=O	inactive
Cn1c(=O)c2c(nc(SCSc3nc4c(c(=O)n(C)c(=O)n4C)n3C)n2C)n(C)c1=O	inactive
CONC(=O)Nc1ccc(-c2sc3c(c2CN(C)Cc2ccccc2)c(=O)n(-c2ccccc2)c(=O)n3Cc2c(F)cccc2F)cc1	inactive
C[C@H]1CCCCO[C@@H](CN(C)C(=O)Nc2cccc3ccccc23)[C@@H](C)CN([C@@H](C)CO)C(=O)c2cc(NS(C)(=O)=O)ccc2O1	inactive
C[C@H]1CN([C@@H](C)CO)S(=O)(=O)c2ccc(-c3ccc(F)cc3)cc2O[C@@H]1CN(C)S(C)(=O)=O	inactive
COc1cc2c(cc1OC)C(=O)NCC2	active
Cc1noc(C)c1S(=O)(=O)N(C)C[C@H]1OCCCC[C@H](C)Oc2ccc(NS(C)(=O)=O)cc2C(=O)N([C@@H](C)CO)C[C@@H]1C	inactive
Cc1noc(C)c1S(=O)(=O)N(C)C[C@H]1Oc2ccc(NC(=O)NC(C)C)cc2CC(=O)N([C@@H](C)CO)C[C@@H]1C	inactive
C[C@H](CO)N1C[C@H](C)[C@@H](CN(C)Cc2ccc(C(F)(F)F)cc2)OCCCC[C@H](C)Oc2ccc(NC(=O)Nc3ccc(C(F)(F)F)cc3)cc2C1=O	inactive
O=c1c(O)c(-c2ccc(O)cc2)oc2ccccc12	active

Source: the antibiotic and cytotoxicity screens of Wong et al. (2023)
